Compound activity: PubChem, National Center for Advancing Translational Sciences (NCATS)
A selection: hits, their analogues and other compounds. The true share with any hit is near 9.4%.
ELG1 genotox = induces genotoxicity in HEK293T cells with luciferase-tagged ELG1 | AID 504466 | Potency, µM (titrated, usually from 46 µM), inactives show at the highest dose activity change, positive = activation, usual class: activators | HEK293T ELG1-luciferase reporter, luminescence, 16 h | 1.3% of 330,000 active; also: % of control where 0% means no effect; nearly all actives have a fitted effect of over 60% in size
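ELG1-luciferase HEK293T cells, 2,000/well; compound pinned in; 16 hr, 37 °C, 5% CO2; ONE-Glo, 30 min RT; luminescence on CCD imager.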
Rab9 prom act = Rab9 promoter activation | Huh7 Rab9 promoter-luciferase reporter, luminescence, 24 h | Potency, µM (highest dose often 9.22 µM), for inactives: top-dose activation, negative = inhibition, most hits filed as activators | 2.8% of 320,000 active | AID 485297; also: % of control where 0% means no effect; nearly all actives have a fitted effect of over 60% in size
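Quantitative HTS format; Huh7 Rab9-luciferase reporter cells (1500/well) receive compound 2 h post-plating, incubate 24 h at 37 °C, then get luciferase reagent for 10 min before luminescence reading.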
SMN2 splice enh = SMN2 splice variant enhancement. Potency, µM (top dose mostly 46.1 µM), for the others: at the top dose activity change, positive = activation, actives largely listed as activators. 2.8% of 210,000 active. HEK293 SMN2-luciferase splicing reporter, luminescence, 30-36 h; also: % of control where 0% means no effect; nearly all actives have a fitted effect of over 55% in size
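HEK293 cells carry an SMN2 […]–luciferase reporter in which exon 7 inclusion puts luciferase in frame. Cells were plated 10-12 h before compound addition, then incubated 30-36 h at 37C. ONE-Glo luminescence was read; sodium butyrate at 4.5 mM final served as control.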
ELG1 DNA repair = ELG1-dependent DNA repair inhibition; AID 504467; Potency, µM (highest dose often 46.1 µM), inactives show at the top dose activity change, negative = inhibition, usual class: inhibitors; 2.3% of 330,000 active; HEK293T ELG1-luciferase reporter, luminescence, 16 h; DNA damage induced by 5-fluorouridine; also: % is scaled to controls: 0 for no effect and ±100 for the full control effect; nearly all actives have a fitted effect of over 55% in size
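5-Fluorouridine DNA damage + compound/DMSO, 2,000 cells/well, 16 h, 37 °C/5% CO2. ONE-Glo, 30 min RT, luminescence. Readout = decrease in reporter signal.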
NPC1 prom act = NPC1 promoter activation; AID 485313; 2.4% of 320,000 active; Huh7 NPC1 promoter luciferase reporter, 24 h; Potency, µM (highest dose often 9.22 µM), without a hit: at the top dose activation, usual class: activators; also: % of control where 0% means no effect; nearly all actives have a fitted effect of over 60% in size
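Quantitative HTS used a cell-based reporter: Huh7 cells stably bearing the NPC1 promoter upstream of luciferase were treated with compounds for 24 h, and promoter activation was read as luminescence.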
FLuc modulator = inhibits or activates purified firefly luciferase, miR-21 counter-screen; 6.9% of 360,000 active; AID 588342; Potency, µM (top dose mostly 57.5 µM), without a hit: at the top dose activity change, negative = inhibition, most hits filed as inhibitors; purified FLuc, Km substrates, luminescence inhibition; P08659;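 also: plate controls were vehicle for no effect and reference inhibitor for full effect; nearly all actives have a fitted effect of over 55% in size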
Target sequence (P08659 whole entry, looked up): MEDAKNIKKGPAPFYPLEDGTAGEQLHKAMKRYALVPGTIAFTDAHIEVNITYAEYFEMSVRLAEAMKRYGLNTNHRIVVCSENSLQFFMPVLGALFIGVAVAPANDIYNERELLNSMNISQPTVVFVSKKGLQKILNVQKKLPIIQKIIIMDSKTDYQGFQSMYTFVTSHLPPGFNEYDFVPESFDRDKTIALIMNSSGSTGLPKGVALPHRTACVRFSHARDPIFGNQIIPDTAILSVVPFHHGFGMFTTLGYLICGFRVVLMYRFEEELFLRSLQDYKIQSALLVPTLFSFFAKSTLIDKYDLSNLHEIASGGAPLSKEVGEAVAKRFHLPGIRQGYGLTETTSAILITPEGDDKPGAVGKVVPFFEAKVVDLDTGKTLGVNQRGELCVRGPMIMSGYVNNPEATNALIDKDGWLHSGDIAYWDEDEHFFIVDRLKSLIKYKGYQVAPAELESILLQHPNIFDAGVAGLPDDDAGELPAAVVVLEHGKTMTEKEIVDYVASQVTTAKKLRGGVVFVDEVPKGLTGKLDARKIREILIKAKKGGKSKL
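Purified P. pyralis luciferase, 10 nM final, with Km-level 10 uM D-luciferin and 10 uM ATP in 50 mM Tris acetate pH 7.5, 10 mM Mg acetate, 0.01% Tween-20, 0.05% BSA; 6-point qHTS titration about 60 µM downward; luminescence read.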
Numbers without * were called inactive; ? = inconclusive; / = not tested or not shown; [ ] = dose if it differs, or a comment. Calls follow the shape of the dose curve; as a rule, active = well fitted curve in the direction sought with a large enough effect; inconclusive = small, poorly fitted or top-dose-only effect, or another doubt; inactive = no such curve, though single readings can be large; an effect the other way counts as inactive or inconclusive. Potency is read from the fitted curve at half-maximal effect.

SMILES	ELG1 genotox	Rab9 prom act	SMN2 splice enh	ELG1 DNA repair	NPC1 prom act	FLuc modulator
CCOC(=O)c1cnc2c(Cl)cc(Cl)cc2c1Nc1cc(C(=O)O)ccc1C	/	/	-7%	/	/	12µM*
O=C(NCc1cccnc1)c1ccc(COc2ccccc2Cl)cc1	0%	-2%	-13%	?	-1%	?
O=C(NC1CC(=O)N(c2ccc(F)cc2)C1)c1ccco1 (configuration not stated)	/	/	/	/	/	-3%
CCOc1ccccc1NC(=O)Nc1ccc2c(c1)OCO2	11%	?	/	?	26%	21µM*
COc1ccc2oc(-c3cccc(NC(=O)c4cc([N+](=O)[O-])ccc4N4CCOCC4)c3)nc2c1	/	/	8%	/	/	?
O=[N+]([O-])c1nn(-c2ccc3c(c2)OCCO3)n(O)c1=NC1CCCCCC1	?	?	-5%	?	19%	17µM*
N#Cc1c(-n2ncnc2-c2cccc(Cl)c2)sc2c1CCCCC2	/	/	1%	/	/	1.5µM*
CCOCCCn1c(SCC(=O)Nc2cc(C)ccc2C)nc2c(oc3ccccc32)c1=O	/	/	6%	/	/	-1%
O=C(O)c1csc(N/N=C/c2ccc(Br)cc2)n1	7%	30%	-5%	?	25%	5.4µM*
CCOc1ccc2nc(NC(=O)c3nc(SC)ncc3Cl)sc2c1	/	/	-2%	/	/	-2%
Cc1cc(O)ccc1Nc1nc2ccccc2nc1Nc1ccc(O)cc1C	8%	6%	3%	-22%	7%	17µM*
CC(=O)Nc1ccc2c(c1)/C(=C/c1ccc([N+](C)(C)C)cc1)c1ccccc1-2	/	/	-6%[9.22 µM]	/	/	/
Cc1ccc(C(=O)N2CCc3cc(CNS(=O)(=O)c4cccs4)ccc32)cc1	/	/	/	/	/	2%
CCCCN(C)CCCNC(=O)Cn1ncc2c3ccccc3n(Cc3cc(C)ccc3C)c2c1=O	/	/	?	/	/	1%
O=C(Nc1cccc(/C=C/c2nc3ccccc3c(=O)[nH]2)c1)c1ccccc1Cl	0%	?	/	?	?	-12%
COc1ccc2c(c1)O/C(=C\c1ccco1)C2=O	?	4µM*	/	?	4.5µM*	0.6µM*
CC(C)(C)c1ccc(S(=O)(=O)CCc2ccccn2)cc1	21µM*	?	9%	?	?	17µM*
Cc1ccc(N=Nc2ccc3ccccc3c2O)cc1	?	2.5µM*	/	?	0.56µM*	0.24µM*
COC(=O)c1ccccc1NC(=O)Cn1cc(S(=O)(=O)Cc2ccccc2F)c2ccccc21	/	/	/	/	/	-5%
O=C(CNC(=O)c1ccc(Br)o1)OCC(=O)c1cccc([N+](=O)[O-])c1	1%	-7%	?	12%	-6%	1%
O=C(O)CC12C[C@H]3C[C@@H](CC(O)(C3)C1)C2	/	/	-11%[9.22 µM]	/	/	/
CCCOC(=O)c1ccc(-c2c(C)noc2-c2ccc(OC)cc2O)o1	-22%	-1%	3%	21µM*	-3%	0%
CC(=O)c1cccc(NCc2ccccc2-c2nnc(-c3ccccc3)o2)c1	/	/	12%	/	/	?
O=c1[nH]c(CN2CCN(c3ccc(O)cc3)CC2)nc2scc(-c3ccc(Cl)cc3)c12	-11%	-24%	-79%	?	-24%	3%
COc1ccc(NC(=O)CN2CCN(c3ccccc3F)CC2)c(OC)c1	/	/	/	/	/	6%
SMILES	ELG1 genotox	Rab9 prom act	SMN2 splice enh	ELG1 DNA repair	NPC1 prom act	FLuc modulator
OC1CCCCC1Sc1nc2ccccc2s1 (configuration not stated)	?	?	-8%	?	?	17µM*
O=C(CN1N=C(c2ccc(Cl)cc2)CCC1=O)NCc1ccc(F)cc1	/	/	/	/	/	-17%
CCOC(=O)N/N=C1\CCc2ccccc21	?	29%	16µM*	?	26%	?
Cc1cccc(C)c1N=C1NN=C(c2ccccc2F)CS1	-5%	-4%	/	4%	-3%	-26%
Oc1c(Br)cc(Br)cc1C=Nc1ccc2c(c1)OCCO2	?	4%	0%	?	1%	24µM*
NC(=O)Nc1nc2ccccc2[nH]1	/	/	13%	/	/	/
C(#CC1CCCC1)c1ccc2c(c1)COc1c3ccccc3nn1-2	?	1µM*	/	?	0.89µM*	3µM*
CN(C)CCC(=O)[C@@]1(O)CC[C@H]2[C@H]3CC=C4C[C@@H](O)CC[C@]4(C)[C@H]3CC[C@]21C	/	/	-4%[9.22 µM]	/	/	/
COc1ccc2cc3c(N)c(C(=O)N4CCCC4)sc3nc2c1	?	1.4µM*	11µM*	?	1.8µM*	2.7µM*
Cc1ccc(N2NC(C)(c3cccs3)NC2=S)cc1 (configuration not stated)	?	3.5µM*	22%	?	4.5µM*	9.5µM*
CCOC(=O)/C(=N/Nc1ccc(C)cc1)S(=O)(=O)c1ccc(Cl)cc1	?	?	3%	?	?	17µM*
C/C(=N\NC(=O)CCc1c[nH]c2ccccc12)c1cccc([N+](=O)[O-])c1	-2%	-3%	-15%	-19%	-3%	0%
COCC(=O)OCC(=O)c1cc(C)n(-c2ccc(Br)cc2)c1C	-3%	4%	-4%	3%	-1%	12µM*
COc1ccc(-c2noc(CC(=O)Nc3ccc(F)cc3F)n2)cc1	/	/	/	/	/	-2%
Cc1ccc(C)c(N2CCN(c3cc(C)nc4c(-c5ccc(Cl)cc5)c(C)nn34)CC2)c1	/	/	11%	/	/	0%
Fc1ccc2nc(Nc3nc4cc5c(cc4s3)OCCO5)sc2c1	?	2.8µM*	?	?	2.8µM*	?
CCOc1ccc(NC(=O)C2CCC(CNS(=O)(=O)c3ccc(Br)s3)CC2)cc1 (configuration not stated)	/	/	-8%	/	/	0%
Cc1nn(-c2ccc(F)cc2)c(Cl)c1/C=N/NC(=O)c1cccs1	17%	2µM*	?	?	?	?
CN1CCN(CCCBr)CC1	/	/	1%[9.22 µM]	/	/	/
CN(CC(=O)NCCc1ccccc1)Cc1ccco1	21µM*	26%	/	?	?	?
CCOc1ccc(CNC(=O)CCCn2c(=O)c3cccn3c3ccccc32)cc1	/	/	/	/	/	-3%
